Laboratory results taken from PubChem BioAssay (Tox21).
Results filed as inconclusive are left out. Activity calls are given as the source filed them. Unless noted, calls follow the shape of the dose curve; as a rule, active = well fitted curve in the direction sought with a large enough effect in the repeat runs; inconclusive = weak or mixed curves; inactive = no such curve, though single readings can be large; an effect the other way counts as inactive or inconclusive.

Experiments:
[1] = qHTS assay to identify aromatase inhibitors - cell viability counter screen (AID 743084);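 also: cells stimulated with testosterone during compound exposure; nearly all actives have a fitted effect of over 55% in size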
[2] = target: Aryl hydrocarbon receptor (Homo sapiens) (UniProt P35869); experiment: qHTS assay to identify small molecule that activate the aryl hydrocarbon receptor (AhR) signaling pathway (AID 743085); also: nearly all actives have a fitted effect of over 15% in size; also: potency is read from the fitted curve at half-maximal effect;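 as to activation: HG2L7.5c1 human HepG2 liver cells with stably integrated DRE-driven firefly reporter; series mostly up to about 70 µM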
Chain of Aryl hydrocarbon receptor (Homo sapiens) (P35869 whole entry, looked up): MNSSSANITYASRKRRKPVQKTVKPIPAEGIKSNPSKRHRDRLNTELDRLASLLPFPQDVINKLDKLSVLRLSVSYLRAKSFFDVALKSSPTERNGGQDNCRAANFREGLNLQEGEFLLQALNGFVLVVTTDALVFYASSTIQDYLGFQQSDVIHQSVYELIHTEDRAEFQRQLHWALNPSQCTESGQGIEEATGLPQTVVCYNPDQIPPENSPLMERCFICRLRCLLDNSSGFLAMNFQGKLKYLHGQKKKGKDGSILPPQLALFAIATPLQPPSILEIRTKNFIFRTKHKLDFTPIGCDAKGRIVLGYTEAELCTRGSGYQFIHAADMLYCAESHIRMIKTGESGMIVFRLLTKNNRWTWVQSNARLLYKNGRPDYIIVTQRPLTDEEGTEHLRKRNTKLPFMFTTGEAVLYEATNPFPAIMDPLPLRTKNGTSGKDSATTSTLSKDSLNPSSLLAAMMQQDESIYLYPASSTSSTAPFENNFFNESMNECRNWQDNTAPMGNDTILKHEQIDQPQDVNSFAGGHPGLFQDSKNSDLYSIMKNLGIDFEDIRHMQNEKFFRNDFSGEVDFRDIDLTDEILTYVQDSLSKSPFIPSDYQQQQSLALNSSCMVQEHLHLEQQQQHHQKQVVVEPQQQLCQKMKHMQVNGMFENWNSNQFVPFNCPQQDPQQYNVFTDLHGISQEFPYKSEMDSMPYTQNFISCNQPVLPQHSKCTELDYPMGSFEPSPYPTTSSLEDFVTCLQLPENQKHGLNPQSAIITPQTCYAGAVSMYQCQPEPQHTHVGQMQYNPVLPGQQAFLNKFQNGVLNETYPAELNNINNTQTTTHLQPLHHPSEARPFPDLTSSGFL
Procedure, shortened: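 Steps: seed HepG2-AhR-luc cells; allow 5 h at 37C; pin-transfer test compound or vehicle; incubate 24 h at 37C; add viability dye (30 min, 37C) and read fluorescence; add luciferase substrate (30 min, RT) and read luminescence.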

[3] = qHTS assay to identify small molecule that activate the aryl hydrocarbon receptor (AhR) signaling pathway - cell viability counter screen (AID 743086);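 also: HepG2 liver cells carrying the AhR DRE luciferase reporter; series mostly up to about 70 µM; nearly all actives have a fitted effect of over 45% in size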
Procedure, shortened: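 HepG2-AhR-luc (HG2L7.5c1) cells, 4000/well, treated 24 h at 37 C with compound; viability measured as CellTiter-Fluor fluorescence after 30 min in the same wells as the luciferase read.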

[4] = target: Peroxisome proliferator-activated receptor gamma (Homo sapiens) (UniProt P37231); experiment: qHTS assay to identify small molecule agonists of the peroxisome proliferator-activated receptor gamma (PPARg) signaling pathway (AID 743094; active = well fitted activation curve with a large enough effect in the signal ratio in the repeat runs, not every such curve was filed as active; the % refers to the signal ratio; also: potency is read from the fitted curve at half-maximal effect)
Chain of Peroxisome proliferator-activated receptor gamma (Homo sapiens) (P37231 whole entry, looked up): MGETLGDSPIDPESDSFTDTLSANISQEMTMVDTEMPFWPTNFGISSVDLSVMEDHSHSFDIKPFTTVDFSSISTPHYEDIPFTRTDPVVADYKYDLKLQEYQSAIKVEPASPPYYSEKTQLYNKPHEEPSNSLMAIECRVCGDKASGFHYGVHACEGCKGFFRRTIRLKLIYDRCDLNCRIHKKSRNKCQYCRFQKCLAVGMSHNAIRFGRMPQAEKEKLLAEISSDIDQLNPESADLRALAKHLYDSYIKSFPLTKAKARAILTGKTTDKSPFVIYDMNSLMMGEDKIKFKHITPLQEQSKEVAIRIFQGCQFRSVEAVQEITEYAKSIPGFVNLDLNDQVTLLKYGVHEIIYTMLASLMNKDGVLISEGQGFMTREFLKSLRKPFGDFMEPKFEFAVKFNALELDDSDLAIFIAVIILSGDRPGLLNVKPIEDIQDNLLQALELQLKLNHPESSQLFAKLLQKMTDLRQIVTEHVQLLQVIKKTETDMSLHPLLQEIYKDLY
Procedure, shortened: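 Fluorescence-based beta-lactamase readout in HEK293H PPARg UAS-bla cells after 17 h compound exposure (37C) and 1 h B/G FRET substrate incubation at room temperature.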

[5] = qHTS assay to identify small molecule antagonists of the peroxisome proliferator-activated receptor gamma (PPARg) signaling pathway - cell viability counter screen (AID 743194); also: nearly all actives have a fitted effect of over 55% in size
Procedure, shortened: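 Cytotoxicity counter screen in PPARg-bla HEK293H cells, same wells as reporter assay. Compounds plus 50 nM rosiglitazone (final) for 17 h at 37 C, then viability read by CellTiter-Glo luminescence.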

[6] = qHTS assay for small molecule agonists of the antioxidant response element (ARE) signaling pathway - cell viability counter screen (AID 743203; calls by dose curve; also: nearly all actives have a fitted effect of over 55% in size)
Procedure, shortened: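 Parallel cytotoxicity read-out for the ARE-bla screen: HepG2 reporter cells, 16 hrs with compounds, then CellTiter-Glo luminescence.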

[7] = qHTS assay for small molecule activators of the heat shock response signaling pathway - cell viability counter screen (AID 743209); also: nearly all actives have a fitted effect of over 50% in size
Procedure, shortened: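 To flag cytotoxic compounds, HSE-bla HeLa cells plated at 1500 cells/well were dosed for 5 h at 37 C, followed by the reporter FRET read and then CellTiter-Glo, with luminescence recorded 30 min after reagent addition.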

[8] = qHTS assay for small molecule activators of the heat shock response signaling pathway (AID 743210; active = well fitted activation curve with a large enough effect in the signal ratio in the repeat runs, with a control signal flat, not every such curve was filed as active; the % refers to the signal ratio;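 also: HeLa cells with beta-lactamase reporter driven by heat shock elements; series mostly up to about 63 µM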)
Procedure, shortened: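 Beta-lactamase reporter read-out: FRET substrate fluorescence after 2.5 h at RT, following 5 h compound treatment at 37 C of HeLa cells carrying HSE-driven bla reporter; quantitative HTS format.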

[9] = qHTS assay to identify small molecule agonists of the peroxisome proliferator-activated receptor delta (PPARd) signaling pathway - cell viability counter screen (AID 743211); also: nearly all actives have a fitted effect of over 55% in size; also: potency is read from the fitted curve at half-maximal effect
Procedure, shortened: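 Viability of GeneBLAzer PPARd UAS-bla HEK293H cells was assessed after 17 h compound incubation at 37C, using CellTiter-Glo reagent added after the reporter read and luminescence recorded 30 min later.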

[10] = target: Peroxisome proliferator-activated receptor delta (Homo sapiens) (UniProt Q03181); experiment: qHTS assay to identify small molecule agonists of the peroxisome proliferator-activated receptor delta (PPARd) signaling pathway (AID 743212; calls by dose curve)
Chain of Peroxisome proliferator-activated receptor delta (Homo sapiens) (Q03181 whole entry, looked up): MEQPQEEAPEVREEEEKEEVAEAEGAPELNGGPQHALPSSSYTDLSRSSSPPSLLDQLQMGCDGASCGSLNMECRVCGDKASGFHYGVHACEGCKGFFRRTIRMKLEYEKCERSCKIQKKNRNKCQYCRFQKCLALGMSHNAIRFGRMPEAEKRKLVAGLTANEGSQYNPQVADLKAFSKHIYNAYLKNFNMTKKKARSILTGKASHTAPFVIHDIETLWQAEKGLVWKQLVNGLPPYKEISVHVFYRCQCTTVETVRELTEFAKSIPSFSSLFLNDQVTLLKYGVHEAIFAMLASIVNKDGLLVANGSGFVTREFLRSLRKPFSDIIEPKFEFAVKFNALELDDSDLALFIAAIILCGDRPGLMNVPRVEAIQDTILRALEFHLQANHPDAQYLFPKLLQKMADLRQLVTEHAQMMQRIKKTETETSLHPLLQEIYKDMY
Procedure, shortened: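 Read-out: beta-lactamase FRET fluorescence after 2 h room-temperature incubation with LiveBLAzer B/G substrate. Cells were HEK293H carrying a UAS-bla reporter for PPARd, treated at 37 C with DMSO-dissolved compounds.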

[11] = qHTS assay to identify small molecule antagonists of the peroxisome proliferator-activated receptor delta (PPARd) signaling pathway - cell viability counter screen (AID 743213); also: nearly all actives have a fitted effect of over 50% in size; also: potency is read from the fitted curve at half-maximal effect
Procedure, shortened: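 HEK293H cells with the PPARd UAS-bla reporter, co-treated 17 h at 37 C with compounds and L165041 (300 nM final), were lysed with CellTiter-Glo. Luminescence indicated viable cell content.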

[12] = target: Peroxisome proliferator-activated receptor delta (Homo sapiens) (UniProt Q03181); experiment: qHTS assay to identify small molecule antagonists of the peroxisome proliferator-activated receptor delta (PPARd) signaling pathway (AID 743215; active = well fitted inhibition curve with a large enough effect in the signal ratio in the repeat runs, not every such curve was filed as active; the % refers to the signal ratio;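 also: cells stimulated with agonist L165041 at 300 nM final during compound exposure; series mostly up to about 62 µM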)
Procedure, shortened: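 Screen format: qHTS, antagonist mode. HEK293H PPARd-bla cells received compound and 300 nM L165041 (final), 17 h, 37 C. Beta-lactamase detected via FRET substrate fluorescence, 2 h, room temperature.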

[13] = target: Bile acid receptor (Homo sapiens) (UniProt Q96RI1); experiment: qHTS assay to identify small molecule antagonists of the farnesoid-X-receptor (FXR) signaling pathway (AID 743217; active = well fitted inhibition curve with a large enough effect in the signal ratio in the repeat runs, not every such curve was filed as active; the % refers to the signal ratio)
Chain of Bile acid receptor (Homo sapiens) (Q96RI1 whole entry, looked up): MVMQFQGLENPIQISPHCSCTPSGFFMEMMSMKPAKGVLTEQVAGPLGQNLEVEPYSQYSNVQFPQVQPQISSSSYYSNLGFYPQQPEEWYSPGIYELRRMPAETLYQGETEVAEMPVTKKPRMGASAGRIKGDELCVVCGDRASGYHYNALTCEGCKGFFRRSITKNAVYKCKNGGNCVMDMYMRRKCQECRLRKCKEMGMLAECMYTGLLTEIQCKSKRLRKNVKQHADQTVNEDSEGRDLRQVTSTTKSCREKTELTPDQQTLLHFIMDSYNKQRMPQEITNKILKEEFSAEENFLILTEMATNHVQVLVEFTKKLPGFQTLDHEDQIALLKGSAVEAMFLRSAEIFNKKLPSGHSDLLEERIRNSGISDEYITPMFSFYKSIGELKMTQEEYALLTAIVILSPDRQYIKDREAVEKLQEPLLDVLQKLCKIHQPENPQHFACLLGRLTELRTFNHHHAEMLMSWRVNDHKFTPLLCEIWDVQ
Procedure, shortened: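 Quantitative HTS, beta-lactamase reporter format: FXR-UAS-bla HEK 293T cells co-treated 16 h at 37 °C with compounds and 50 uM final chenodeoxycholic acid, then read by B/G FRET fluorescence.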

[14] = qHTS assay to identify small molecule agonists of the farnesoid-X-receptor (FXR) signaling pathway - cell viability counter screen (AID 743218); also: nearly all actives have a fitted effect of over 45% in size
Procedure, shortened: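 Same-well cytotoxicity check on FXR-UAS-bla HEK 293T cells: 5 h attachment, 16 h compound at 37 C, CellTiter-Glo luminescence read at room temperature after 30 min.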

[15] = target: Bile acid receptor (Homo sapiens) (UniProt Q96RI1); experiment: qHTS assay to identify small molecule agonists of the farnesoid-X-receptor (FXR) signaling pathway (AID 743220; active = well fitted activation curve with a large enough effect in the signal ratio in the repeat runs, not every such curve was filed as active; the % refers to the signal ratio)
Procedure, shortened: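 FXR-UAS-bla HEK 293T cells carrying a UAS-driven beta-lactamase reporter were plated for 5 h at 37C/5% CO2, then exposed to DMSO-dissolved Tox21 10K compounds for 16 h at 37C. A LiveBLAzer B/G FRET substrate was loaded for 2 h at room temperature before fluorescence reading.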

[16] = target: Vitamin D3 receptor (Homo sapiens) (UniProt P11473); experiment: qHTS assay to identify small molecule antagonists of the vitamin D receptor (VDR) signaling pathway (AID 743223; active = well fitted inhibition curve with a large enough effect in the signal ratio in the repeat runs, not every such curve was filed as active; the % refers to the signal ratio)
Chain of Vitamin D3 receptor (Homo sapiens) (P11473 whole entry, looked up): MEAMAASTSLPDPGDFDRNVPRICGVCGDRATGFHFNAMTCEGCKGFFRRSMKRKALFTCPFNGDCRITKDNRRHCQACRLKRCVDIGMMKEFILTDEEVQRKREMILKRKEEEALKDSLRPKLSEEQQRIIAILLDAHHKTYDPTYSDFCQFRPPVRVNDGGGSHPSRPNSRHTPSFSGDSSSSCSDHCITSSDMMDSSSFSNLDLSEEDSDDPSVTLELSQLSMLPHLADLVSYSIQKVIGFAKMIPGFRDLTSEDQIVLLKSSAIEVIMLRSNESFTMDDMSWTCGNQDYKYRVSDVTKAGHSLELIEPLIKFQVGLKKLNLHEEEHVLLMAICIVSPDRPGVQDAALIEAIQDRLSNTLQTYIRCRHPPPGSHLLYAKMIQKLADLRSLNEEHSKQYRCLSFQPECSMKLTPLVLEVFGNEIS
Procedure, shortened: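 Fluorescence from LiveBLAzer B/G FRET substrate, read after 2 h at room temperature, reflects beta-lactamase reporter activity in VDR-bla cells treated 16 h at 37C with compounds and agonist 1alpha,25-dihydroxyvitamin D3 (3 nM final).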

[17] = target: Peroxisome proliferator-activated receptor gamma (Homo sapiens) (UniProt P37231); experiment: qHTS assay to identify small molecule antagonists of the peroxisome proliferator-activated receptor gamma (PPARg) signaling pathway (AID 743191; calls by dose curve; also: nearly all actives have a fitted effect of over 30% in size; also: potency is read from the fitted curve at half-maximal effect)
Procedure, shortened: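 GeneBLAzer PPARg UAS-bla HEK293H cells, 5 h post-plating, exposed to compounds 17 h at 37C. LiveBLAzer B/G FRET substrate added for 1 h at room temperature; beta-lactamase reporter read by fluorescence intensity.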

[18] = qHTS assay for small molecule agonists of the antioxidant response element (ARE) signaling pathway (AID 743202; active = well fitted activation curve with a large enough effect in the signal ratio in the repeat runs, not every such curve was filed as active; the % refers to the signal ratio; also: potency is read from the fitted curve at half-maximal effect)
Procedure, shortened: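 HepG2 ARE-bla reporter line, 2,000 cells/well; 5 h preincubation 37 C/5% CO2; compound (DMSO) 16 h 37 C; B/G FRET substrate 2 h RT; fluorescence intensity.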

[19] = qHTS assay to identify small molecule antagonists of the farnesoid-X-receptor (FXR) signaling pathway - cell viability counter screen (AID 743221; active = well fitted cell-killing curve with a large enough effect in the repeat runs, not every such curve was filed as active; also: nearly all actives have a fitted effect of over 50% in size)
Procedure, shortened: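 Quantitative HTS of the Tox21 10K library run in parallel with the beta-lactamase reporter read. HEK 293T cells carrying a UAS-driven bla reporter got compound and 50 uM CDCA (final) for 16 h; ATP-based luminescence followed.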

[20] = target: Vitamin D3 receptor (Homo sapiens) (UniProt P11473); experiment: qHTS assay to identify small molecule agonists of the vitamin D receptor (VDR) signaling pathway (AID 743222; calls by dose curve)
Procedure, shortened: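 Using LiveBLAzer B/G FRET detection, agonism was scored in VDR-bla cells exposed overnight (16 h, 37C) to DMSO-dissolved compounds; substrate incubation was 2 h at room temperature.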

Measured: Potency

OCCC1CCCCN1 (stereo not drawn)
not listed: [17] | [18] | [19] | [20]
inactive: all other assays above

O=C(c1ccccc1)c1ccc2n1CCC2C(=O)O (stereo not drawn)
not listed: [4] | [7] | [10] | [12] | [13] | [15] | [16] | [20]
inactive: all other assays above

OC(CCN1CCCCC1)(c1ccccc1)C1CCCCC1 (stereo not drawn)
inactive: [1] | [2] | [3] | [4] | [18] | [7] | [8] | [9] | [12] | [14] | [19]

Nc1ccc(C(=O)Nc2ccccc2N)cc1
active: [2] 26.6 µM | [4] 9.52 µM
inactive: [1] | [3] | [5] | [9] | [10] | [19] | [16]

O=C(O)Cc1sc(-c2ccccc2)nc1-c1ccc(Cl)cc1
active: [2] 10.6 µM
not listed: [4] | [17] | [20]
inactive: all other assays above

Cn1c(NCCN(CCO)CCCc2ccc([N+](=O)[O-])cc2)cc(=O)n(C)c1=O
not listed: [7] | [8] | [11] | [12] | [13] | [15] | [17] | [20]
inactive: all other assays above

CN(C)CC/C=C1\c2ccccc2COc2ccccc21
active: [9] 26.6 µM
not listed: [4] | [10] | [11] | [12] | [14] | [17]
inactive: all other assays above

O=C(CC(=O)c1ccccc1)c1ccccc1
active: [2] 65.7 µM | [18] 23.3 µM
not listed: [6] | [11] | [17]
inactive: all other assays above

Cc1ccc2c(ccc3ccccc32)c1
not listed: [5] | [7] | [11] | [13] | [17]
inactive: all other assays above

CCCCCOC(=O)COc1cc(N2C(=O)C3=C(CCCC3)C2=O)c(F)cc1Cl
not listed: [10] | [12] | [13] | [14] | [15] | [17] | [18]
inactive: all other assays above

NC(=S)N/N=C/c1cccnc1
not listed: [5] | [7] | [13] | [15] | [17]
inactive: all other assays above

O=C(Nc1ccccc1)OCC(CN1CCCCC1)OC(=O)Nc1ccccc1 (stereo not drawn)
active: [17] 16.8 µM | [9] 26.6 µM | [11] 26.6 µM
not listed: [4] | [10] | [12] | [13] | [14] | [16] | [18]
inactive: all other assays above

CCN(CC)CCc1nc(-c2ccccc2)no1
not listed: [13] | [15] | [16] | [17] | [18] | [20]
inactive: all other assays above
